Experiment [1] is described as follows: stimulators of nuclear beta-catenin in C2C12, primary screen, imaging, WNT3A-conditioned medium, mouse C2C12, NPC library (AID 1117326; in the data active means nuclear beta-catenin stimulation mostly above about 4.2%, no sharp cut-off; inactive means mostly below about 10%; further: reference of the scale not given here). Conditions: stronger effect = higher value.
Experiment [2] can be described thus: stimulators of insulin release from INS-1E, primary screen, cell-based, 5 mM glucose, NPC library (AID 1117329). Further: reference of the scale not given here. The conditions noted are these: rat INS-1E insulin secretion, at 10 µM, stronger effect = higher value.
Experiment [3] can be described thus: growth inhibition of GSK3B-pretreated HCT116 cells – cell-based, CellTiter-Glo, 0.2 to 20 µM (AID 1117336;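 active means compounds lowering colon cancer cell viability after pretreatment blocking the GSK3B kinase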). Conditions: HCT116 viability after GSK3B inhibitor, at 20 µM, stronger effect = higher value. For orientation: ATP-based viability assays read luminescence as a measure of living cells.
Experiment [4] is described as follows: inhibition of endothelial tube formation, primary screen, imaging, VEGF stimulated, CD31 staining, tube area, NPC library (AID 1117340;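 active means compound that reduces growth-factor-driven endothelial tube area in a mixed cell culture, no cutoff stated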). The conditions noted are these: VEGF-stimulated ADSC/ECFC co-culture, at 10 µM, stronger effect = higher value.
Experiment [5] in a line: glucagon-like peptide 1 release enhancers, primary assay, NCI-H716 cell line, NPC library (AID 1117341;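 active means compound raises GLP1 secretion from the human gut endocrine cells, with no numeric limit stated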; further: reference of the scale not given here). The conditions noted are these: NCI-H716 cells, at 10 µM, stronger effect = higher value.
Experiment [6] can be described thus: HCT116 colon cancer cell growth inhibition, primary screen, CellTiter-Glo luminescence, NPC library (AID 1117342;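 active means compounds that lower survival of HCT116 colon cancer cells in the luminescence readout, no numeric limit stated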). Conditions: at 20 µM (top of the series).
Experiment [7] is described as follows: CellTiter-Glo luminescent readout of SW480 viability loss, NPC library primary (AID 1117343;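 active means compounds that lower viability of the colon cancer cells in the luminescence readout, with no numeric limit stated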). The conditions noted are these: CellTiter-Glo luminescence; at 20 µM (top of the series).
Experiment [8] in a line: decreased DLD-1 cellular survival, CellTiter-Glo luminescent readout, NPC compound collection, primary HTS (AID 1117346;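 active means compounds that lower survival of DLD-1 colon cancer cells in the luminescence readout, no cutoff given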). The conditions noted are these: DLD-1 viability, CellTiter-Glo luminescence; at 20 µM (top of the series).

Molecules are shown by their SMILES. Activity calls are given as the source filed them.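 How the source made its calls, unless noted: active means compound raises insulin release from rat beta cells at 5 mM glucose, no numeric limit stated; inactive means the rest.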

Consider `CCCCCCCCCCC(CO)CCCCCCCC` (stereo unspecified), for which the nuclear beta-catenin stimulation is -0.6% (inactive) in experiment [1] (at 10 µM) and -0.4% in experiment [1] (stimulation, at 2 µM). Moreover, the insulin secretion stimulation in experiment [2] is -0.5% (inactive). In addition, the viability decrease in experiment [3] is 11.5% (inactive). In addition, the tube area decrease in experiment [4] is -3.9% (inactive). For the same compound, the GLP1 secretion stimulation in experiment [5] was -4% (inactive). Moreover, the inhibition of viability in experiment [6] was 5.07% (inactive). The viability decrease (inhibition) in experiment [7] is 14.5% (inactive); in experiment [8], -17.6% (inactive).
Turning to `Nc1ncnc2c1ncn2CCOCP(=O)(O)O`, the nuclear beta-catenin stimulation in experiment [1] (at 10 µM) is -0.6% (inactive); in experiment [1] (stimulation, at 2 µM), 0.1%. The insulin secretion stimulation in experiment [2] was -2% (inactive). Further, the viability decrease in experiment [3] is -1.45% (inactive). In experiment [4], the tube area decrease was 11.2% (inactive). Besides, the GLP1 secretion stimulation in experiment [5] is 4% (inactive). The inhibition of viability in experiment [6] was -1.5% (inactive). Further, the viability decrease (inhibition) is 27.9% (inactive) in experiment [7] and 6.8% (inactive) in experiment [8].
For `O=C(O)[C@@H]1CSCN1`, the nuclear beta-catenin stimulation in experiment [1] (at 10 µM) was 0% (inactive); in experiment [1] (stimulation, at 2 µM), 0.2%. Moreover, in experiment [2], the insulin secretion stimulation is -2.5% (inactive). Further, in experiment [3], the viability decrease is -3.1% (inactive). The tube area decrease in experiment [4] was 16.2% (inactive). Further, in experiment [5], the GLP1 secretion stimulation is -0.4% (inactive). Further, the inhibition of viability in experiment [6] is 3.3% (inactive). Also, the viability decrease (inhibition) was 38.4% (inactive) in experiment [7] and 11.6% (inactive) in experiment [8].
`Cc1cc(=O)oc2cc(O[C@@H]3SC[C@@H](O)[C@H](O)[C@H]3O)ccc12`: the nuclear beta-catenin stimulation is -0.2% (inactive) in experiment [1] (at 10 µM) and -1.9% in experiment [1] (stimulation, at 2 µM). For the same compound, in experiment [2], the insulin secretion stimulation was 1.1% (inactive). Further, the viability decrease in experiment [3] is -1.3% (inactive). In addition, the tube area decrease in experiment [4] is 13.6% (inactive). Also, the GLP1 secretion stimulation in experiment [5] was 3.6% (inactive). The inhibition of viability in experiment [6] was -1.1% (inactive). In addition, the viability decrease (inhibition) in experiment [7] was -15.9% (inactive); in experiment [8], 15.4% (inactive).
Take `CC(=O)Oc1ccc(C(=C2CCCCC2)c2ccc(OC(C)=O)cc2)cc1`: the nuclear beta-catenin stimulation in experiment [1] (at 10 µM) was 0.2% (inactive); in experiment [1] (stimulation, at 2 µM), 1.4%. Also, the insulin secretion stimulation in experiment [2] was -0.3% (inactive). The viability decrease in experiment [3] was 109% (active). In addition, in experiment [4], the tube area decrease is 4.9% (inactive). Besides, the GLP1 secretion stimulation in experiment [5] is 7.4% (inactive). Besides, the inhibition of viability in experiment [6] was 112% (active). In addition, the viability decrease (inhibition) in experiment [7] was 130% (active); in experiment [8], 102% (active).
Consider `C[C@H](N)C(=O)N[C@@H](C)C(=O)NC1[C@H]2CN(c3nc4c(cc3F)c(=O)c(C(=O)O)cn4-c3ccc(F)cc3F)C[C@@H]12` (stereo partly specified), for which the nuclear beta-catenin stimulation is 0.2% (inactive) in experiment [1] (at 10 µM) and -2.1% in experiment [1] (stimulation, at 2 µM). The insulin secretion stimulation in experiment [2] was 3.4% (inactive). For the same compound, the viability decrease in experiment [3] was 80.7% (active). For the same compound, the tube area decrease in experiment [4] was 1.8% (inactive). Also, the GLP1 secretion stimulation in experiment [5] was 0.7% (inactive). For the same compound, in experiment [6], the inhibition of viability was 27.2% (inactive). The results for the viability decrease (inhibition) in experiment [7] and in experiment [8] were 2.9% (inactive) and -9.3% (inactive), respectively.
Turning to `NC(=S)N=Nc1ccc(NN=C(N)N)cc1`, the nuclear beta-catenin stimulation was 1.9% (inactive) in experiment [1] (at 10 µM) and 0.5% in experiment [1] (stimulation, at 2 µM). In addition, the insulin secretion stimulation in experiment [2] was 6.7% (inactive). Further, in experiment [3], the viability decrease was -24.6% (inactive). The tube area decrease in experiment [4] is 15.7% (inactive). Besides, the GLP1 secretion stimulation in experiment [5] is -3.7% (inactive). The inhibition of viability in experiment [6] was 4.5% (inactive). The viability decrease (inhibition) in experiment [7] was 25% (inactive); in experiment [8] it was 72.1% (active).
Take `CC(=O)N1C[C@H](O)C[C@H]1C(=O)O`: the nuclear beta-catenin stimulation in experiment [1] (at 10 µM) was 0.5% (inactive); in experiment [1] (stimulation, at 2 µM), -0.3%. Besides, the insulin secretion stimulation in experiment [2] is -0.3% (inactive). For the same compound, the viability decrease in experiment [3] is -2.7% (inactive). The tube area decrease in experiment [4] is -1.7% (inactive). Moreover, in experiment [5], the GLP1 secretion stimulation was -0.9% (inactive). Further, the inhibition of viability in experiment [6] is 7.13% (inactive). Also, the results for the viability decrease (inhibition) in experiment [7] and in experiment [8] were 8.1% (inactive) and 4% (inactive), respectively.
As for `CC1CCCCN1CCCOC(=O)c1ccc(OC2CCCCC2)cc1` (stereo unspecified), the nuclear beta-catenin stimulation in experiment [1] (at 10 µM) is 14.4% (inactive); in experiment [1] (stimulation, at 2 µM), 4.4%. For the same compound, the insulin secretion stimulation in experiment [2] was 12.4% (inactive). Besides, the viability decrease in experiment [3] was 21.7% (inactive). Also, the tube area decrease in experiment [4] is -14.7% (inactive). In addition, in experiment [5], the GLP1 secretion stimulation was 5.9% (inactive). Moreover, the inhibition of viability in experiment [6] was 83.6% (active). Also, the values for the viability decrease (inhibition) in experiment [7] and in experiment [8] were 111% (active) and 94.7% (active), respectively.
With `Cc1ccccc1N=Nc1ccc(N=Nc2c(O)ccc3ccccc23)c(C)c1`, the nuclear beta-catenin stimulation in experiment [1] (at 10 µM) is 4.6% (inactive); in experiment [1] (stimulation, at 2 µM), 5.4%. Moreover, the insulin secretion stimulation in experiment [2] is 1.7% (inactive). In addition, in experiment [3], the viability decrease was 2.6% (inactive). Moreover, in experiment [4], the tube area decrease was 38.9% (inactive). Also, the GLP1 secretion stimulation in experiment [5] is -8.5% (inactive). Further, the inhibition of viability in experiment [6] is 6.3% (inactive). Moreover, the figures for the viability decrease (inhibition) in experiment [7] and in experiment [8] were 17.9% (inactive) and 15.4% (inactive), respectively.
As to `Cc1cccc(OCC(O)CNC(C)(C)C)c1C` (stereo unspecified), the nuclear beta-catenin stimulation in experiment [1] (at 10 µM) was -0.4% (inactive); in experiment [1] (stimulation, at 2 µM), 0.2%. Also, the insulin secretion stimulation in experiment [2] is 1% (inactive). Also, in experiment [3], the viability decrease was -0.4% (inactive). In addition, the tube area decrease in experiment [4] was 18.2% (inactive). Besides, the GLP1 secretion stimulation in experiment [5] was -1% (inactive). Also, the inhibition of viability in experiment [6] is 23.8% (inactive). In addition, the viability decrease (inhibition) was 24.5% (inactive) in experiment [7] and 8.8% (inactive) in experiment [8].
Consider `CC(C)CCC[C@@H](C)[C@H]1CC[C@H]2[C@@H]3CC=C4C[C@@H](O)CC[C@]4(C)[C@@H]3CC[C@]12C`, for which the nuclear beta-catenin stimulation in experiment [1] (at 10 µM) was -0.4% (inactive); in experiment [1] (stimulation, at 2 µM) it was -1%. Also, in experiment [2], the insulin secretion stimulation was 1% (inactive). Also, the viability decrease in experiment [3] was 26.9% (inactive). In addition, the tube area decrease in experiment [4] was 37.5% (inactive). For the same compound, in experiment [5], the GLP1 secretion stimulation is -2.1% (inactive). The inhibition of viability in experiment [6] was 43.2% (inactive). Besides, the viability decrease (inhibition) in experiment [7] is 52.2% (active); in experiment [8], 41.9% (inactive).
With `Nc1ccc(C(=O)Nc2ccccc2N)cc1`, the nuclear beta-catenin stimulation in experiment [1] (at 10 µM) is 10.2% (inactive); in experiment [1] (stimulation, at 2 µM), 1.9%. In experiment [2], the insulin secretion stimulation was -0.6% (inactive). Further, the viability decrease in experiment [3] is 39.9% (active). Further, the tube area decrease in experiment [4] was 8.5% (inactive). In experiment [5], the GLP1 secretion stimulation was 1.1% (inactive). In addition, in experiment [6], the inhibition of viability is 72.5% (active). The results for the viability decrease (inhibition) in experiment [7] and in experiment [8] were 64.9% (active) and 29.3% (inactive), respectively.
Regarding `CC(=O)c1cc2ccccc2s1`, the nuclear beta-catenin stimulation was 2.1% (inactive) in experiment [1] (at 10 µM) and 1.1% in experiment [1] (stimulation, at 2 µM). Moreover, the insulin secretion stimulation in experiment [2] was -1.3% (inactive). Besides, the viability decrease in experiment [3] was 32.7% (inactive). The tube area decrease in experiment [4] is -3.8% (inactive). Further, the GLP1 secretion stimulation in experiment [5] is 0.1% (inactive). The inhibition of viability in experiment [6] was 31.2% (inactive). For the same compound, the viability decrease (inhibition) in experiment [7] was 32.8% (inactive); in experiment [8], 26.6% (inactive).

(Values after PubChem BioAssay.)
